Compound activity: PubChem BioAssay, National Center for Advancing Translational Sciences (NCATS)
In the library only some 12% were active in any assay of this set; here they are far more common.
JMJD2A Tudor inh: qHTS Assay for Inhibitors of JMJD2A-Tudor Domain; Lysine-specific demethylase 4A (Homo sapiens), O75164; AlphaScreen JMJD2A-Tudor / H3K4me3 peptide binding; Potency, µM (highest dose often 114 µM), without a hit: at the highest dose activity change, negative = inhibition, usual class: inhibitors; 390,000 tested, 4.4% active; AID 504339, 2011; also: % is scaled to controls: 0 for no effect and ±100 for the full control effect; nearly all actives have a fitted effect of over 50% in size
BAZ2B inh: qHTS Assay for Inhibitors of BAZ2B. Bromodomain adjacent to zinc finger domain protein 2B (Homo sapiens), Q9UIF8. AlphaScreen BAZ2B-H3K14Ac peptide displacement. Potency, µM (highest dose often 114 µM), for the others: at the top dose activity change, negative = inhibition, hits mostly inhibitors. 360,000 tested, 4.4% active; also: % is scaled to controls: 0 for no effect and ±100 for the full control effect; nearly all actives have a fitted effect of over 60% in size
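Compounds, titrated to a top concentration of 110 uM, were incubated 30 min at room temperature with preformed BAZ2B/acetyl-K14 H3 peptide complex (50 nM each). Proximity signal was measured by AlphaScreen after 20 min with beads.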
Sfp inh: qHTS Assay for Inhibitors of Bacillus subtilis Sfp phosphopantetheinyl transferase (PPTase); Biochemical Sfp PPTase activity, qHTS; Potency, µM, for the others: largest response in the series, negative = inhibition, hits mostly inhibitors; 310,000 tested, 3.5% active; 4'-phosphopantetheinyl transferase ffp (Bacillus subtilis), Q9F4F7;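 also: the enzyme is Sfp with the accession as filed and its product quenches rhodamine fluorescence; 0% = enzyme reaction without inhibitor and -100% = no enzyme wells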
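Buffer: 50 mM Hepes-Na pH 7.6, 10 mM MgCl2, 0.01% Nonidet P-40, 0.01% BSA. Enzyme 15 nM, pre-exposed to compound 15 min; substrates then added and fluorescence change tracked over 30 min.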
L3MBTL1 block: qHTS Assay for the Inhibitors of L3MBTL1; AlphaScreen L3MBTL1–H3K9me1 peptide binding; 230,000 tested, 0.66% active; Potency, µM (highest dose often 57.1 µM), without a hit: at the top dose activity, negative = inhibition, most hits filed as inhibitors; AID 485360, 2010; Lethal(3)malignant brain tumor-like protein 1 (Homo sapiens), Q9Y468; also: % is scaled to controls: 0 for no effect and ±100 for the full control effect; nearly all actives have a fitted effect of over 60% in size
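Displacement of a biotinylated histone H3(1-15) peptide monomethylated at Lys9 (75 nM) from L3MBTL1 (50 nM) was measured by AlphaScreen after a 30 min room-temperature compound incubation; cefsulodin titration served as intraplate control.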
G9a inh: qHTS Assay for Inhibitors of Histone Lysine Methyltransferase G9a. Histone-lysine N-methyltransferase EHMT2 (Homo sapiens), Q96KQ7. G9a H3K9 monomethylation, AlphaScreen, 2 h. Potency, µM (top dose mostly 102 µM), for the others: at the top dose activity, negative = inhibition, usual class: inhibitors. 350,000 tested, 8.8% active. AID 504332, 2011; also: % is scaled to controls: 0 for no effect and ±100 for the full control effect; nearly all actives have a fitted effect of over 75% in size
Target sequence (Q96KQ7 913-1193 limits assumed): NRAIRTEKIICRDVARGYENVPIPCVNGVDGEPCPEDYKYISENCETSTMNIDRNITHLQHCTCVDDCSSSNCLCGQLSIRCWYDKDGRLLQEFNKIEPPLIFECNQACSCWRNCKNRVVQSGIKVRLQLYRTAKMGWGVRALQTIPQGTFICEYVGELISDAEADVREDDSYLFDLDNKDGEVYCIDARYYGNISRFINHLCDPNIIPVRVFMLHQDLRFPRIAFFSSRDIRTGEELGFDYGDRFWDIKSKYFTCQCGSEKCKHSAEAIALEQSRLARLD
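Step 1: enzyme (final 20 nM) with compound, 15 min RT. Step 2: substrate peptide 500 nM and SAM 20 uM, 2 h RT. Step 3: anti-H3K9me1 antibody and AlphaScreen beads, 10 min, then plate read.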
HP1b binding inh: HTS for Inhibitors of HP1-beta Chromodomain Interactions with Methylated Histone Tails. AID 540317, 2011. AlphaScreen HP1-beta / biotin-H3K9me3 peptide binding. Chromobox protein homolog 1 (Homo sapiens), P83916. 390,000 tested, 0.56% active. Potency, µM (highest dose often 114 µM), for inactives: at the highest dose activity change, negative = inhibition, actives largely listed as inhibitors; also: nearly all actives have a fitted effect of over 70% in size
Target sequence (P83916 whole entry, looked up): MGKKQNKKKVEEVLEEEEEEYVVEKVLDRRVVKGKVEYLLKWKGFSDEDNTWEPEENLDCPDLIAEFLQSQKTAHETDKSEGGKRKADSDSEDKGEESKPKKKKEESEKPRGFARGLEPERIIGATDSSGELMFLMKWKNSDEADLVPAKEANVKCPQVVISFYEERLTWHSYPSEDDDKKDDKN
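HP1-beta protein (50 nM final) preincubated 30 min at room temperature with biotinylated H3(1-18)K9me3 peptide (50 nM) in PBS pH 7.4, 0.01% Tween-20, then compound added for 30 min. AlphaScreen streptavidin donor/nickel chelate acceptor beads (10 ug/mL final), 30 min dark, luminescence read.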
Starred values were filed as active, the others as inactive; u = inconclusive; x = no result given; [ ] = another dose, or the depositor's remark. Calls follow the shape of the dose curve; as a rule, active = well fitted curve in the direction sought with a large enough effect; inconclusive = small, poorly fitted or top-dose-only effect, or another doubt; inactive = no such curve, though single readings can be large; an effect the other way counts as inactive or inconclusive. Potency is read from the fitted curve at half-maximal effect.

SMILES	JMJD2A Tudor inh	BAZ2B inh	Sfp inh	L3MBTL1 block	G9a inh	HP1b binding inh
CN(C)C(=O)c1cnc(Sc2ncc(C(F)(F)F)cc2Cl)n1C	6%	16%	-2%	x	56µM*	54%
COc1ccc(CN=C(C#N)C2=C(O)c3ccccc3C2=O)cc1	u	-37%	3%	x	35µM*	28%
CCCN(CCC)c1ccc(CC(=O)NC(C)Cc2ccccc2)cc1 (stereo not drawn)	u	u	-2%	u	10µM*	-36%
O=C(Cn1cnc2c(nc3n2CCCCC3)c1=O)Nc1ccc(F)cc1	3%	3%	x	x	-5%[59 µM]	39%
COc1cc(C(=O)Nc2c(C(=O)O)[nH]c3ccc(C)cc23)cc(OC)c1OC	-20%	-21%	-1%	x	u	-4%
Cc1cc(NC(=O)CSc2nc3c([nH]c4ccccc43)c(=O)n2-c2cccc(Cl)c2)no1	-16%	3%	x	x	15%[59 µM]	23%[57 µM]
O=c1cc(CSc2nnc(-c3cccs3)n2Cc2ccccc2)nc2sc3ccccc3n12	-35%	45µM*	-13%	u	u	22%
O=C(CN1CCCc2ccccc21)N/N=C/c1ccccc1O	-9%	0%	-19%	-4%	12%	19%
Cc1ccc(SC2=C(N(C)C)C(=O)c3ccccc3C2=O)cc1	5.6µM*	x	x	x	x	u
O=C(CCS(=O)(=O)c1cc(Br)cc2c1N(C(=O)C1CC1)CC2)Nc1ccc(F)cc1	-16%	-6%	x	x	-17%[59 µM]	19%
C=CCN(c1ccccc1OC)S(=O)(=O)c1ccc(Cl)c(C(=O)Nc2ccc(N3CCOCC3)cc2)c1	-31%	u	6%	u	25µM*	4%
O=c1[nH]c2ccccc2c2ccccc12	-15%	-14%	6%	1%	16%[12.7 µM]	28%
COCCNC(=O)c1cn(C)c2ccccc2c1=O	-1%	-22%	15%	9%	-6%	36%
CCC(CC)COC(=O)C(C#N)c1nc2ccccc2nc1N1CCN(CC)CC1 (stereo not drawn)	u	35µM*	-23%	-21%	45µM*	7%
CNC(=O)c1ccc(CSc2nc3ccncc3n2Cc2ccc(C)cc2)cc1	-32%	-8%	x	x	u	13%
CCN(CC)C(=O)[C@H]1C[C@H](CC(=O)NC/C=C(\C)CCC=C(C)C)C(=O)N2CCc3c([nH]c4cc(-c5ccco5)ccc34)[C@]12C	32µM*	x	x	-26%	x	u
C=CCn1c(COc2cccc(C)c2)nnc1SCC(=O)NC(=O)NCc1ccco1	u	u	25µM*	u	u	4%
NC1=NC(=Nc2ccc(S(=O)(=O)N3CCOCC3)cc2)c2ccccc21	0%	3%	-22%	x	-1%[59 µM]	192%
CCc1nnc(NC(=O)CCS(=O)(=O)Cc2ccccc2)s1	-18%	-17%	13%	x	50µM*	-9%
COc1ccc(C(C)(C)C)cc1NC(=O)C1C2C=CC(C2)C1C(=O)O (stereo not drawn)	-13%	-35%	-26%	-1%	50µM*	17%
O=[N+]([O-])c1cccc(NN=Nc2ccccc2)c1	u	u	-10%	x	45µM*	-11%
Cc1ccc(C)c2[nH]c(=O)c(CN(Cc3nnnn3C3CCCCC3)CC3CCCO3)cc12 (stereo not drawn)	-30%	-4%	79µM*	26%	u	29%
Cn1cccc1/C=C1\SC(=S)N(Nc2ccccc2)C1=O	u	20µM*	-23%	u	x	u
CCCCS(=O)(=O)N1C2=NC(C(=O)OC)=C(C(=O)OC)[C@@H]3N(C)c4ccccc4[C@]23C[C@H]1C(=O)OC	x	x	-15%	x	x	x
C=C[C@@H]1[C@@H](C)[C@H](C)C(=O)C([C@H](O)C(C)C)[C@@H]1C (stereo partly drawn)	-14%	x	16%	x	x	38%
SMILES	JMJD2A Tudor inh	BAZ2B inh	Sfp inh	L3MBTL1 block	G9a inh	HP1b binding inh
COc1ccc(CN(Cc2ccco2)C(=O)c2ccccc2F)cc1	-22%	-20%	x	x	5%[59 µM]	30%
COc1ccc(/C=C/C(=O)c2ccccc2O)cc1	63µM*	u	u	-11%	45µM*	-21%
S=C(NCCCCNC(=S)NCc1ccccc1)NCc1ccccc1	-1%	-20%	-12%	x	45µM*	-11%
CC(=O)N1N=C2c3ccccc3CCC2C1c1cccs1 (stereo not drawn)	-13%	-5%	22%	0%	x	30%
CCOC(=O)C1=C(C)NC(=S)NC1c1ccc(-c2cccc(Cl)c2C)o1 (stereo not drawn)	-23%	3%	56µM*	5%	27%[0.501 µM]	38%
Cc1ccc(CNC(=S)Nc2cc(C(=O)O)ccc2C)cc1	-11%	11%	-11%	x	-33%	0%
Cc1cc(=O)[nH]c(SCC(=O)Nc2nnc(SCc3ccccc3)s2)n1	-11%[11.4 µM]	-39%	2%	x	-6%	-6%
Cn1c(-c2cccc3ccccc23)n[nH]c1=S	20µM*	-5%	-4%	3%	5µM*	20%
COc1ccc(NC(=O)c2cc3c(=O)n(Cc4cccnc4)ccc3nc2C)c(OC)c1	-16%	-25%	x	x	10%[59 µM]	59%
CN1C(=O)Cc2cc(S(=O)(=O)N3CCOCC3)ccc21	-6%[57.1 µM]	7%	4%	-4%	40µM*	-8%
O=C(COC(=O)c1ccc(-c2ccc([N+](=O)[O-])cc2)o1)NC(=O)NC12CC3CC(CC(C3)C1)C2	u	u	19%	-21%	u	u
CCOc1ccc(NC(=O)CN(C)C(=O)c2ccc(N3CCCCCC3)c([N+](=O)[O-])c2)cc1OCC	50µM*	u	x	-21%	13%[2.33 µM]	-37%
COc1ccc(-c2c3c(=O)n(C)c(=O)n(C)c3c3c(-c4cccc(C)c4)nc4ccccc4n23)cc1	-24%	-20%	x	x	u	27%
O=C(O)/C=C/c1ccc2ccccc2n1	-10%	3%	1%	12%[11.4 µM]	-4%[59 µM]	27%
CC(=O)C1=C(O)C(=O)N(c2ccc(Br)cn2)C1c1ccccc1[N+](=O)[O-] (stereo not drawn)	-22%	-30%	-27%	x	40µM*	41%
CN(C(=O)C(=O)Nc1ccc2nc3n(c(=O)c2c1)CCCCC3)c1cccc(C(F)(F)F)c1	-11%	-2%	x	x	11%[59 µM]	14%
CCc1ccc(Nc2n[n+](C)c(-c3ccncc3)s2)cc1	56µM*	56µM*	79µM*	-8%	x	-16%
O=[N+]([O-])c1ccc(Nc2ccc(N3CCOCC3)cc2)c([N+](=O)[O-])c1	u	11µM*	-16%	x	22µM*	32µM*
CN(C)CCCN(C(=O)c1ccc(S(=O)(=O)N2CCCCCC2)cc1)c1nc2c(F)cccc2s1	-32%	u	-8%	x	x	-11%
